Source: PubChem BioAssay
Only some compounds are listed: those with a hit (about 1.6% of all), similar ones and a draw of the others.
PERK inhibitor: block of dimerizer-induced PERK translation repression, primary screen, PERK inhibitor project, CHO PERK-DD cells, SEAP luminescence, HTS. Eukaryotic translation initiation factor 2-alpha kinase 3 (Homo sapiens), Q9NZJ5. CHO PERK-DD fusion, SEAP luminescence translation reporter. inhibition, % at 5.6 µM. 220,000 tested, 0.17% active. AID 1416, 2008;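 active means inhibition above the mean inhibition of all tested compounds plus 3 SD, set separately per screening campaign, cut at about 2.9% in these data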;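 further: PERK kinase domain activated by AP20187 dimerizer at 100 nM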
Target sequence (Q9NZJ5 whole entry, looked up, the tested form may be a part): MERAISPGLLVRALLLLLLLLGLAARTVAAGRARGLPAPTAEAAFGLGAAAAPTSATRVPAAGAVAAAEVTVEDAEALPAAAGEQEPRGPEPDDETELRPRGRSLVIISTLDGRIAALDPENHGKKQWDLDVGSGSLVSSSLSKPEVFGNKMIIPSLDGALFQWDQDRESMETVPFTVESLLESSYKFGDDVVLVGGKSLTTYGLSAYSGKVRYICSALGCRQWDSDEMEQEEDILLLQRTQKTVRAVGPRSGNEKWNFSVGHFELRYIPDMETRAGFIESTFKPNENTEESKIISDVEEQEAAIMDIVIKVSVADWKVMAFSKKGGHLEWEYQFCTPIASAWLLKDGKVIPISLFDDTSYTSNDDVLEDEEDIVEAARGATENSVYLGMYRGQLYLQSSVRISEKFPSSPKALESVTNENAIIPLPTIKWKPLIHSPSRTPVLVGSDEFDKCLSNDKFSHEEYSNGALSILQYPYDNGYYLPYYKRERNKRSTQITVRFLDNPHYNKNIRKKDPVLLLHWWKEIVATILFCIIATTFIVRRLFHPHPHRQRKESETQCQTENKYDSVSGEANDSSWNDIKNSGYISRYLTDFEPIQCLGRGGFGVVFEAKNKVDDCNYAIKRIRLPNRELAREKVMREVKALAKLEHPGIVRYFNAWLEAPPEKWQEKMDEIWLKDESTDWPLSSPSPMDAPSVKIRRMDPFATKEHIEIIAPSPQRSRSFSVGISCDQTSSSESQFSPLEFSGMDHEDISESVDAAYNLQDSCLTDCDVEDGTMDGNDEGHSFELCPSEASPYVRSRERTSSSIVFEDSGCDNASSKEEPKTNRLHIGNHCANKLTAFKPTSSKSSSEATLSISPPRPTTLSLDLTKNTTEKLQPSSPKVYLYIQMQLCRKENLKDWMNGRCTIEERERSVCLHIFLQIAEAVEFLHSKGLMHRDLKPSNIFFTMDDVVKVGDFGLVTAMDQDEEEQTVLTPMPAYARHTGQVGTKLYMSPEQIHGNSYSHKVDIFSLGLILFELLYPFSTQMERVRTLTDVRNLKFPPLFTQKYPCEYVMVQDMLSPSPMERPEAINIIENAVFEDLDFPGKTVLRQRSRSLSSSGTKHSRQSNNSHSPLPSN
Yeast superoxide: reduction of superoxide in aged yeast, primary screen, HTS; S. cerevisiae aged cells, superoxide DHE fluorescence; hits give low values; superoxide response (% of plate mean), % at 10 µM; 330,000 tested, 0.18% active; AID 2690, 2010;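 active means superoxide response under a set limit, about three screen SD below normal, cut at about 65% in these data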;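 further: yeast aged for seven days with compound at 30 °C before DHE staining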
Rce1 inh: yeast Rce1p protease inhibitors, primary screen, biochemical, fluorescence, cell-free homogeneous; yeast membranes, quenched prenylated peptide cleavage fluorescence; calls only; 290,000 tested, 0.27% active;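 active means fall in fluorescence gain of 50% or more versus controls, with final raw signal at or below 3038400; inconclusive means same 50% fall but final raw signal above 3038400; inactive means fall in fluorescence gain under 50%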
NALP1 yeast inh: NALP1 inflammasome inhibitors in reconstituted yeast, colorimetric, S. cerevisiae, triplicate retest; S. cerevisiae NALP1/ASC/caspase-1 growth, X-gal OD620, 72 h; inhibition, % at 10 µM; 280,000 tested, 0.61% active; AID 2071, 2009; in the data active means inhibition mostly above about 24%, no sharp cut-off; inactive means mostly below about 32%
V-ATPase pHluor: regulators of yeast V-ATPase proton pumping, primary screen, pHLuorin cytosolic pH fluorescence; S. cerevisiae; response, % at 10 µM; 350,000 tested, 0.37% active; in the data active means response mostly above about 7.3%, no sharp cut-off; inactive means mostly below about 5.4%; further: actives read high
NLRP3 yeast inh: NALP3 inflammasome inhibitors in reconstituted yeast, primary screen, luminescence, uHTS; inhibition, % at 10 µM; AID 2825, 2010; Yeast reconstituted NLRP3/ASC/caspase-1, beta-gal luminescence, 24 h; 330,000 tested, 0.39% active;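 active means inhibition of 50% or more; inactive means inhibition below 50%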
A number is an active result; – = inactive; ? = inconclusive; · = no result given; + = active, no number; ! = not active in a repeat.

SMILES	PERK inhibitor	Yeast superoxide	Rce1 inh	NALP1 yeast inh	V-ATPase pHluor	NLRP3 yeast inh
CCCc1[nH]nc2c1C(c1ccoc1)C(C#N)=C(N)O2 (stereo unspecified)	–	–	–	58	–	–
COc1ccccc1-c1coc2c(CN3CCN(C)CC3)c(O)ccc2c1=O	–	–	+	–	–	–
O=C(c1cccc(S(=O)(=O)N2CCCC2)c1)N1CCN(c2ccccc2F)CC1	–	–	–	–	–	–
CN(Cc1ccccc1)C(=O)CCC1CCN(C(=O)CC2=CCCCC2)CC1	·	·	–	–	–	–
O=S(c1ccccc1O)S(=O)c1ccccc1O (stereo unspecified)	·	·	·	·	–	·
C#CCSc1nnc(-c2cccc3ccccc23)o1	–	–	–	·	–	–
CCn1cc(C(=O)NCc2ccccc2OC)c(=O)c2ccc(C)nc21	·	–	–	–	·	–
Fc1ccc(NC(=S)SCc2ccc3c(c2)OCO3)cc1F	·	·	·	·	–	·
O=C(N/N=C/c1ccc(Cl)cc1)C(=O)N1CCCCCC1	–	–	–	25	–	–
COCCN=C1Sc2nc3ccc(C)cc3cc2CN1Cc1ccco1	–	–	–	48	–	–
CC1(c2ccc(OCC#N)cc2)C=C(c2ccc(OCC#N)cc2)n2nc(C(F)(F)F)nc2N1 (stereo unspecified)	–	–	+	–	–	–
CCOC(=O)CCC(=O)O[C@H]1[C@H](O[C@@H]2[C@@H](C)[C@H](O[C@H]3C[C@@](C)(OC)[C@@H](O)[C@H](C)O3)[C@@H](C)C(=O)O[C@H](CC)[C@@](C)(O)[C@H](O)[C@@H](C)C(=O)[C@H](C)C[C@@]2(C)O)O[C@H](C)C[C@@H]1N(C)C	–	–	–	92	–	·
O=C(CCOc1ccccc1)Nc1ccnn1C1CCN(Cc2ccccc2)CC1	·	–	–	–	–	–
CCC1(C(=O)OC)NC(c2ccco2)C2C(=O)N(c3ccc(F)cc3)C(=O)C21 (stereo unspecified)	–	–	–	–	–	–
CC(C(=O)Nc1ccc2c(c1)OCCO2)c1ccc([N+](=O)[O-])cc1 (stereo unspecified)	–	–	–	–	–	–
Nc1nnc(CC(=O)Nc2ccccc2)s1	3.0	–	–	–	–	–
CC(C)C(=O)Nc1cccc(COc2ccccc2CN(Cc2ccccc2)C(=O)OC(C)(C)C)c1	·	·	·	·	–	·
Cc1cc(C)n2nc(CC(=O)NNC(=O)c3ccc(N(C)C)cc3)nc2n1	·	–	+	–	–	–
CCOC(=O)c1c(C)c(C(=O)Nc2cc(OC)ccc2OC)c(C)n1CC	–	–	–	–	15	·
COc1ccc(-c2cccc(-c3cc(=O)oc4cc(OC)cc(OC)c34)c2)cc1	·	–	·	·	–	·
COc1ccc(-c2nn(-c3ccccc3)cc2C(=O)O)cc1	3.2	–	–	–	–	–
Brc1cccc(-c2n[nH]c(-c3ccccc3)n2)c1	–	–	–	29	–	–
Cc1ccc(-c2c(C#N)c(N)n3c(nc4ccccc43)c2C#N)cc1	–	–	–	–	–	–
O=C1C(=NO)CCc2ccccc21	·	·	·	·	–	·
O=C(NC(=S)Nc1ccccc1)c1cc([N+](=O)[O-])ccc1N1CCOCC1	–	–	–	26	–	–
SMILES	PERK inhibitor	Yeast superoxide	Rce1 inh	NALP1 yeast inh	V-ATPase pHluor	NLRP3 yeast inh
COCCNC(=S)N(C)[C@H]1C[C@H]2c3cc(N4CCN(C)CC4)ccc3CCN2C(=O)[C@H]1[C@H](C)O	·	·	·	·	–	·
CCOCCCNCc1cn(-c2ccc(F)cc2F)nc1-c1ccccc1C	–	–	–	27	–	–
Cc1nc2nc(-c3ccccc3)cc(=O)n2[nH]1	3.0	–	–	–	–	–
CCc1nc(Nc2ccc3c(c2)OCCO3)c2oc3ccccc3c2n1	–	–	–	34	–	–
N#Cc1ccccc1Cn1cc(/C=C/[N+](=O)[O-])c2ccccc21	–	–	–	75	–	–
Oc1ccccc1N=Cc1sc2ccccc2c1Cl	–	–	–	53.7	–	–
Cc1cc(C)c(NC(=O)NC(=O)C(Cl)(Cl)Cl)c(C)c1	3.5	–	–	–	–	–
COc1ccccc1Oc1c(C)oc2c(CN3CCN(CCO)CC3)c(O)ccc2c1=O	–	–	+	–	·	–
CC(C)OC(=O)N(C)C[C@@H]1OCc2cnnn2CCCC(=O)N([C@H](C)CO)C[C@H]1C	·	·	·	·	–	·
COc1ccc(CCn2c(-c3ccc(F)cc3)nc3c(c(=O)c4ccccc4n3C)c2=O)cc1OC	–	–	–	–	–	–
O=C(c1cc(-c2cccc(Cl)c2)on1)N1CCN(c2ccccc2)CC1	·	–	–	–	–	–
COc1ccccc1-c1ccc([C@@H]2C[C@H]3[C@H](CON3C)CN2C(=O)c2ccco2)cc1	·	·	·	·	–	·
Cc1nnc(NC(=O)CCN2C(=O)C3CC=CCC3C2=O)s1 (stereo unspecified)	·	·	·	·	–	·
CNC(=O)C[C@H]1C(=O)N(C2CCCCC2)C[C@@H]1c1ccc(Br)cc1	·	·	·	·	–	·
CCN(CC)CCN(Cc1cc2cc3c(cc2[nH]c1=O)OCO3)C(=S)NCc1ccco1	–	–	+	–	–	–
COc1ccc(C)c2sc(NC(=O)C3=COCCO3)nc12	–	–	+	–	–	–
O=C(CC1CCCC1)N1CCN(S(=O)(=O)c2ccccc2)CC1	·	–	·	·	668	–
Cc1ccc(NC(=O)Cn2cccc2)cc1Cl	2.9	–	–	·	–	–
O=c1cc(N=Nc2ccc(Cl)cc2)[nH]c(=O)[nH]1	–	–	–	–	12.9	·
O=CNc1ccc2c3c(cccc13)-c1ccccc1-2	·	·	·	·	–	·
C[C@H](CO)N1C[C@H](C)[C@H](CN(C)C(=O)Nc2ccccc2)OCc2cnnn2CCCC1=O	·	·	·	·	–	·
COc1ccc([N+](=O)[O-])cc1NC(=O)COC(=O)C12CC3CC(CC(O)(C3)C1)C2	·	·	·	·	–	·
CC[n+]1c(/C=C/N(C)c2ccccc2)oc2ccc(Cl)cc21	–	–	–	–	–	–
CCOC(=O)c1ccc(N2Cc3ccccc3C2=N)cc1	–	–	–	40	–	–
CC(C)NC(=O)N(C)C[C@H]1OCCCC[C@H](C)Oc2ccc(NS(=O)(=O)c3ccccc3)cc2C(=O)N([C@H](C)CO)C[C@H]1C	·	·	·	·	–	·
SMILES	PERK inhibitor	Yeast superoxide	Rce1 inh	NALP1 yeast inh	V-ATPase pHluor	NLRP3 yeast inh
Oc1c(C=Nc2ccc(Cl)cn2)sc2ccccc12	–	–	–	–	–	–
CCn1c(=O)c(C(=O)NNC(=O)c2cccc(Cl)c2)c(O)c2ccccc21	·	–	–	–	–	–
CCSc1nnc(-c2ccncc2)o1	–	–	–	–	–	–
CCCCCc1ccc(OCCOCCn2c[n+](C)c3ccccc32)c(CCCCC)c1	–	·	+	–	–	·
CC1=NCCN1S(=O)(=O)c1c(C(C)C)cc(C(C)C)cc1C(C)C	–	–	–	28.0	–	–
C[C@@H]1CN([C@H](C)CO)C(=O)CCCn2cc(nn2)CO[C@H]1CN(C)S(=O)(=O)c1ccccc1	·	·	·	·	–	·
